Common to all, as to assay: NCI-60 one-dose screen, 48 h (100 = growth as untreated, 0 = no growth, -100 = all killed)
Test [1] has as its system SK-MEL-2 melanoma. As to conditions: 10 µM unless noted.
Test [2] deals with EKVX NSCLC. As to conditions: 10 µM unless noted.
The subject of test [3] is UO-31 renal. As to conditions: 10 µM unless noted.
The test system of test [4] is TK-10 renal. As to conditions: 10 µM unless noted.
For test [5], the system named is ACHN renal. As to conditions: 10 µM unless noted.
Test [6] deals with CAKI-1 renal. Conditions: 10 µM unless noted.
In test [7] the test system is A498 renal. As to conditions: 10 µM.
Test [8] has as its system HL-60(TB) leukemia. Conditions: 10 µM unless noted.
Test [9] relates to CCRF-CEM leukemia. As to conditions: 10 µM unless noted.

The structures appear in SMILES notation. This is part of a sample that, as a whole, favours compounds with a hit. Of some 83,000 tested, about 20% had one in any assay.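 Interpretation: 100, growth as untreated; towards 0, rising growth inhibition; 0, no net growth; 0 to -100, cell death. Compounds scoring below 10 were considered active.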 Unmarked numbers belong to inactive results. The source made the active and inactive calls.

On to `CCC(=O)Nc1ccc(Cl)c(Cl)c1`, for which the growth in test [1] is 94.3%; in test [2] it was 98.4%; in test [3] it was 89%; in [4], 86.3%; in test [5] it was 98.2%; in [6], 96.8%. For the same compound, the growth in test [7] was 89.7%; in test [8], 92.4%; in test [9] it was 103%.
With `Nc1ncnc2n[nH]nc12`, the growth in test [1] is 12.5%; in test [2] it was 66.7%; in test [3] it was 35.9%; in [4], 61%; in test [5], 46.5%; in [7], 51.4%. Besides, the growth in test [8] is 83.5%; in test [9], 80.7%.
As for `Cc1ccc(Nc2nc3c(s2)C2=CC[C@@H]4[C@H](CC[C@]5(C)C(=O)CC[C@@H]45)[C@@]2(C)CC3)cc1`, the growth in [1] was 46.3%; in test [2], 56.7%; in test [3] it was 48.3%; in test [4], 53.5%; in [5], 20.1%; in [6], 34.3%. Further, the growth is 51.3% in test [7], 34% in [8] and 7.68% (active) in test [9].
For `Cc1ccccc1NC(=NCCCN1CC1)Nc1ccccc1C`, the growth in test [1] was 114%; in [2], 96.8%; in test [3] it was 73.3%; in test [4] it was 99.7%; in test [5], 90.1%; in test [7] it was 91.7%. Moreover, the growth in test [8] is 95.9%; in test [9], 89.7%.
With `CC(=O)[C@H]1CC[C@H]2[C@@H]3CC[C@H]4C[C@H](N)CC[C@]4(C)[C@H]3CC[C@]12C`, the growth in test [1] is 89.8%; in [2], 76.9%; in test [3] it was 63.1%; in test [4], 82.6%; in [5] it was 82.9%; in test [7], 78.6%. Also, the growth in test [8] was 63.4%; in [9], 102%.
Regarding `CC1=C2[C@@H](CC1)[C@]1(C)O[C@@](C(C)C)(C[C@H]1O)[C@H]2OC(=O)C1CC1c1ccccc1` (stereo not given in full), the growth is 87.7% in test [1]; 88% in test [2]; 74.7% in test [3]; 104% in [4]; 84.2% in [5]; 79.5% in test [6]. For the same compound, the growth in test [7] was 72.7%; in test [8], 80.5%; in test [9] it was 74.9%.
As to `Fc1ccc2c(c1)c(-c1nc(-c3c[nH]c4ncccc34)cs1)cn2CCN1CCOCC1`, the growth in test [1] is 67.4%; in [2] it was 32.8%; in test [3], 25.5%; in [4], 64.1%; in test [5], 48.3%; in test [7], 74.1%. Also, the growth in [8] was 48.1%; in [9], 35.2%.
In the case of `CCCCCCCCCCCCNC(c1ccccc1)C(O)c1ccccc1` (stereo not given), the growth in [1] is 92.8%; in test [2] it was 92.6%; in [3], 72%; in test [4], 98.8%; in test [5], 67.4%; in [7], 116%. Also, the growth in test [8] is 66.8%; in [9], 63.1%.
Consider `COc1cc([C@@H]2c3cc4c(cc3[C@H](OC(C)=O)[C@H]3COC(=O)[C@@H]23)OCO4)cc(OC)c1OC`, for which the growth in test [1] is 40.2%; in test [2], 33.1%; in test [3] it was 38.9%; in test [4], 41.8%; in test [5], 29.8%; in test [7] it was -15.7% (active). Also, the growth in test [8] is -1.71% (active); in test [9] it was 22.6%.
Consider `Cn1cc(C=O)c2nccnc21`, for which the growth in test [1] is 123%; in test [2] it was 96.9%; in test [3], 106%; in [4], 94.8%; in [5], 109%; in [8], 107%. Besides, in [9], the growth is 102%.
For the compound `O=C1C(N2CC2)=C(N2CC2)C(=O)C(N2CC2)=C1N1CC1`, the growth in test [1] is -24.2% (active); in [2] it was 22.9%; in [3] it was -56.2% (active); in test [4] it was 2.35% (active); in [5], -45.9% (active); in test [6], 7.04% (active). Also, the values for the growth in test [7], in test [8] and in test [9] were -75.4% (active), 21.8% and 39.2%, respectively.
As to `COc1ccc(C2=CC(c3ccc(OC)c(OC)c3)c3c(c4ccccc4oc3=O)O2)cc1OC` (stereo not given), the growth in test [1] is 8.03% (active); in test [2], 30.4%; in test [3], 21.8%; in test [4], 42%; in test [5], 52.7%; in test [6] it was 7.77% (active). Moreover, the values for the growth in test [7], in test [8] and in test [9] were -3.43% (active), -59.9% (active) and -6.1% (active), respectively.
For `CC[C@H](C)[C@@H]1OC(=O)C(C)(C)[C@H](O)[C@H](Cc2ccccc2)OC(=O)[C@H](C(C)C)OC(=O)[C@@H](NC(=O)c2cccc(NC=O)c2O)[C@@H](C)OC1=O`, the growth in [1] was 36.2%; in [2], 29.9%; in test [3] it was 47.3%; in [4], 49.8%; in [6] it was 38.7%; in test [7] it was 67.2%. The growth in [8] is 60%; in test [9], 36.7%.
Regarding `Oc1c(O)c(Cl)c(Cl)c(Cl)c1Cl`, the growth is 39.1% in test [1]; 36.6% in test [2]; 3.66% (active) in test [3]; 73.4% in test [4]; 32.2% in test [5]; 63.7% in [7]. Moreover, the growth in [8] is 24.9%; in [9] it was 35.3%.
For the compound `O[C@H](CN1CC1)[C@@H](O)CN1CC1`, the growth in test [1] was 87%; in test [2], 94.6%; in test [3], 51.1%; in [4] it was 101%; in test [5], 24%; in test [6], -0.578% (active). For the same compound, the figures for the growth in [7], in test [8] and in [9] were 95.1%, 30.7% and 33.3%, respectively.

These data come from PubChem BioAssay (NCI).
